Data on 17 compounds can be found in PubChem BioAssay (EPA / NIEHS).

For orientation: AC50 means the concentration at which the activity in the assay is half-maximal.

Where a structure was tested more than once in an assay, its records may differ in their call. The source made the active and inactive calls. The calls were made as follows: active = hit-call score of the fitted dose curve at least 0.9, where 1 is the maximum; inactive = score below 0.9.

Read-out in assay [1]: Macrophage colony-stimulating factor (MCSF), CSF1 (gene 1435)
Nature of the assay: BSK_hDFCGF_MCSF: BioMAP Diversity Plus: hDFCGF Assay for Macrophage colony-stimulating factor (MCSF) Biomarker Activity (AID 2283060). The conditions noted are these: primary human foreskin fibroblasts; actives raise or lower the signal. Put shortly: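 Human foreskin primary fibroblasts were treated with test chemical for 24 h, and M-CSF was then measured by ELISA. Data were fitted bidirectionally against DMSO as the negative control and activity baseline.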

Assay [2] is described as follows: BSK_hDFCGF_SRB: Viability Assessment in the BioMAP Diversity Plus: hDFCGF Assay (AID 2283061).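 Also: cells exposed to compound for 24 h before the read.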 As to conditions: primary human foreskin fibroblasts. In a few lines:
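Human foreskin primary fibroblasts were treated with compound and assessed 24 h after dosing. Total protein was measured by sulforhodamine B staining (0.1% SRB after 10% TCA fixation, 560 nm read) as a cytotoxicity marker, with bidirectional fitting against DMSO baseline.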

Read-out in assay [3]: TIMP metallopeptidase inhibitor 1 (TIMP1), TIMP1 (gene 7076)
Nature of the assay: BSK_hDFCGF_TIMP1: BioMAP Diversity Plus: hDFCGF Assay for TIMP metallopeptidase inhibitor 1 (TIMP1) Biomarker Activity (AID 2283062). The conditions noted are these: primary human foreskin fibroblasts; actives raise or lower the signal. Put shortly:
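Primary human foreskin fibroblasts in the hDFCGF system were dosed with compound for 24 h, then TIMP-1 was measured by ELISA. Activity was fitted bidirectionally relative to DMSO control; parallel SRB staining assessed cytotoxicity.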

Read-out in assay [4]: Monokine induced gamma interferon (MIG), CXCL9 (gene 4283)
Nature of the assay: BSK_hDFCGF_MIG: BioMAP Diversity Plus: hDFCGF Assay for Monokine induced gamma interferon (MIG) Biomarker Activity (AID 2283063). The conditions noted are these: primary human foreskin fibroblasts; actives raise or lower the signal. In a few lines: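 ELISA read-out of MIG from primary human dermal fibroblasts 24 h post-dosing. Gain or loss of signal fitted bidirectionally, DMSO as baseline.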

Read-out in assay [5]: Matrix Metallopeptidase 1 (MMP1), MMP1 (gene 4312)
Nature of the assay: BSK_hDFCGF_MMP1: BioMAP Diversity Plus: hDFCGF Assay for Matrix Metallopeptidase 1 (MMP1) Biomarker Activity (AID 2283064). The conditions noted are these: primary human foreskin fibroblasts; actives raise or lower the signal. Put shortly: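 ELISA read-out of MMP1 from human foreskin fibroblasts (primary skin cells), 24 h post-dose. Gain or loss of signal was fitted bidirectionally versus DMSO negative control; cytotoxicity was checked by SRB in parallel cultures.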

Read-out in assay [6]: Vascular cell adhesion molecule 1 (VCAM1), VCAM1 (gene 7412)
Put plainly: BSK_hDFCGF_VCAM1: BioMAP Diversity Plus: hDFCGF Assay for Vascular cell adhesion molecule 1 (VCAM1) Biomarker Activity (AID 2283065).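 As to AC50: VCAM-1 protein level quantified by ELISA after 24 h chemical exposure.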 As to conditions: primary human foreskin fibroblasts; actives raise or lower the signal. In a few lines:
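Primary human foreskin fibroblasts (hDFCGF system) were dosed with chemical and VCAM-1 was measured by ELISA 24 h later. Bidirectional curve fitting used DMSO as negative control and activity baseline.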

Read-out in assay [7]: Plasminogen activator inhibitor-1 (PAI1), SERPINE1 (gene 5054)
Nature of the assay: BSK_hDFCGF_PAI1: BioMAP Diversity Plus: hDFCGF Assay for Plasminogen activator inhibitor-1 (PAI1) Biomarker Activity (AID 2283066). As to conditions: primary human foreskin fibroblasts; actives raise or lower the signal. In a few lines:
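PAI-1 levels in human dermal foreskin fibroblasts were quantified by ELISA 24 h after dosing, with gain or loss analysed against DMSO. Overt cytotoxicity was checked by sulforhodamine B total-protein staining in parallel cultures.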

Read-out in assay [8]: Intercellular Adhesion Molecule 1 (ICAM1), ICAM1 (gene 3383)
Put plainly: BSK_KF3CT_ICAM1: BioMAP Diversity Plus: KF3CT Assay for Intercellular Adhesion Molecule 1 (ICAM1) Biomarker Activity (AID 2283067). The conditions noted are these: primary human keratinocytes with fibroblasts; actives raise or lower the signal. Put shortly:
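Human keratinocyte plus foreskin fibroblast primary co-culture was exposed to chemical for 24 h. ICAM-1 was then quantified by ELISA, and the data were fit bidirectionally against DMSO as the negative control and baseline.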

Read-out in assay [9]: Interferon-gamma inducible Protein 10 (IP10), CXCL10 (gene 3627)
Nature of the assay: BSK_KF3CT_IP10: BioMAP Diversity Plus: KF3CT Assay for Interferon-gamma inducible Protein 10 (IP10) Biomarker Activity (AID 2283068). As to conditions: primary human keratinocytes with fibroblasts; actives raise or lower the signal. In a few lines:
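In a primary skin co-culture of keratinocytes and fibroblasts, IP-10 is quantified by ELISA at 24 h after dosing. SRB staining of parallel wells monitors overt toxicity. Curves are fitted both directions against DMSO.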

Assay [10] in a line: BSK_KF3CT_SRB: Viability Assessment in the BioMAP Diversity Plus: KF3CT Assay (AID 2283069).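 Also: fitted for both signal gain and loss against DMSO baseline.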 The conditions noted are these: primary human keratinocytes with fibroblasts. In a few lines: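 SRB read-out at 560 nm (0.1% stain, TCA-fixed cells) gauges overt cytotoxicity in a human skin keratinocyte–fibroblast co-culture 24 h post-dosing. Signal change was fitted bidirectionally relative to DMSO control.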

For `COCC(=O)N(c1c(C)cccc1C)C(C)C(=O)OC` (stereo unspecified), the outcome in [1], in [2], in assay [3], in assay [4], in assay [5] and in assay [6] was inactive. Besides, the outcome in [7], in [8], in assay [9] and in assay [10] was inactive.
Consider `Cc1c(COC(=O)[C@@H]2[C@H](/C=C(\Cl)C(F)(F)F)C2(C)C)cccc1-c1ccccc1`, for which the AC50 in assay [1] is 3.97 µM (active); in assay [5], 3.23 µM (active). Also, the result in assay [2], in assay [3], in assay [4], in assay [6], in [7] and in assay [8] was inactive. The result in assay [10] was inactive.
As for `CCCCC(O)(Cn1cncn1)c1ccc(Cl)cc1Cl` (stereo unspecified), the result in assay [1], in assay [2], in [3], in [4], in assay [6] and in assay [8] was inactive. Also, the outcome in assay [9] and in [10] was inactive. In addition, the AC50 was 12.7 µM (active) in assay [5] and 21.2 µM (active) in [7].
With `C=C(C)CN(CC)c1c([N+](=O)[O-])cc(C(F)(F)F)cc1[N+](=O)[O-]`, the result in assay [1], in [2], in assay [3], in assay [4], in assay [6] and in assay [7] was inactive. For the same compound, the result in assay [8] and in [10] was inactive. Besides, the AC50 in [5] was 3.92 µM (active).
For `CC1(C)CCC(=Cc2ccc(Cl)cc2)C1(O)Cn1cncn1` (stereo unspecified), the result in assay [1], in assay [2], in [3], in assay [4], in assay [5] and in [6] was inactive. Also, the result in assay [7], in assay [8], in assay [9] and in [10] was inactive.
Regarding `CN=C=S`, the outcome in assay [1], in [2], in assay [3], in [4], in assay [5] and in [6] was inactive. Moreover, the result in assay [7], in assay [8], in [9] and in assay [10] was inactive.
As to `CCCN(CC)CC1COC2(CCC(C(C)(C)C)CC2)O1` (stereo unspecified), the outcome in [1], in assay [2], in assay [6], in assay [7], in assay [8] and in [10] was inactive. Besides, the concentration at half-maximal activity (AC50) in [3] is 3.97 µM (active); in assay [4] it was 0.602 µM (active); in assay [5], 1.43 µM (active); in [9], 3.97 µM (active).
Regarding `COP(=S)(OC)SCn1nnc2ccccc2c1=O`, the outcome in assay [1], in assay [2], in assay [3], in assay [4], in [5] and in [6] was inactive. Also, the outcome in [7], in [8], in [9] and in assay [10] was inactive.
On to `Nc1c(Cl)c(Cl)nc(C(=O)O)c1Cl`, for which the result in [1], in assay [2], in assay [3], in [4], in assay [5] and in assay [6] was inactive. The result in assay [7], in assay [8], in [9] and in [10] was inactive.
For `CSC(=O)c1c(C(F)F)nc(C(F)(F)F)c(C(=O)SC)c1CC(C)C`, the AC50 in assay [1] is 11.4 µM (active); in assay [5], 4.27 µM (active); in [6], 13.4 µM (active); in assay [7], 26.9 µM (active). The outcome in assay [2], in assay [3], in assay [4], in assay [8] and in assay [10] was inactive.
As for `CO/N=C(/C1=NOCCO1)c1ccccc1Oc1ncnc(Oc2ccccc2Cl)c1F`, the outcome in assay [1], in assay [2], in assay [4], in assay [5], in assay [6] and in assay [7] was inactive. Besides, the result in assay [8] and in [10] was inactive. The AC50 in assay [3] was 8.26 µM (active).
With `COCC(C)N(C(=O)CCl)c1c(C)csc1C` (stereo unspecified), the outcome in assay [2], in assay [3], in [4], in assay [5], in assay [6] and in assay [7] was inactive. The outcome in assay [8] and in assay [10] was inactive. Also, the AC50 in assay [7] is 20 µM (active).
In the case of `CCOP(=O)(OCC)Oc1nc(Cl)c(Cl)cc1Cl`, the AC50 in assay [2] was 36.3 µM (active); in assay [6], 18.4 µM (active); in assay [7] it was 20 µM (active); in assay [9], 19 µM (active); in [10], 8.75 µM (active). Besides, the outcome in [3], in assay [4], in assay [5] and in [8] was inactive.
Regarding `CCCC(=NOCC)C1=C(O)CC(CC(C)SCC)CC1=O` (stereo unspecified), the result in [1], in assay [2], in assay [3], in [4], in [5] and in assay [6] was inactive. In addition, the outcome in assay [7], in [8] and in assay [10] was inactive.
Turning to `COc1cc(OC)nc(NC(=O)NS(=O)(=O)c2ncccc2OCC(F)(F)F)n1`, the result in assay [1], in assay [2], in [3], in assay [4], in assay [5] and in assay [6] was inactive. The result in assay [7], in assay [8] and in assay [10] was inactive.
Turning to `O=C(O)c1c(Cl)ccc2cc(Cl)cnc12`, the outcome in assay [1], in [2], in [3], in assay [4], in assay [5] and in [6] was inactive. The result in assay [7], in assay [8], in assay [9] and in [10] was inactive.
Turning to `CCOc1cc(C(C)(C)C)ccc1C1COC(c2c(F)cccc2F)=N1` (stereo unspecified), the AC50 in assay [1] is 14.5 µM (active); in assay [2] it was 19.7 µM (active); in [3] it was 13.8 µM (active); in [4], 29.4 µM (active); in [5], 14.3 µM (active); in assay [6] it was 15.3 µM (active). For the same compound, the concentration at half-maximal activity (AC50) in [7] was 12.3 µM (active); in assay [8] it was 31.3 µM (active); in [10] it was 8.44 µM (active).
